Test systems include NCI-H322M lung; HOP-92 NSCLC; RXF 393 renal; CCRF-CEM leukemia; SR leukemia; OVCAR-4 ovarian; T-47D breast; BT-549 breast; MDA-MB-435 melanoma; SW-620 colon; MCF7 breast; HCT-116 colon; HCC-2998 colon; ACHN renal; KM12 colon; NCI-H522 lung; SK-MEL-28 melanoma; SK-MEL-5 melanoma.
Common to all, as to experiment: NCI-60 one-dose screen, 48 h (100 = growth as untreated, 0 = no growth, -100 = all killed)
Holding throughout (conditions): 10 µM

The panel holds about 83,000 compounds, 20% with a hit somewhere; the sample as a whole holds those more often.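 The endpoint reported here, percent growth, reads 100 for growth as untreated, 0 for no net growth and -100 for all cells dead.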 Values without a mark were called inactive. Activity calls are given as the source filed them. Rule for the calls: active = growth percent below 10; inactive = the rest.

As to `COc1ccc(Cc2nn(CC(=O)N/N=C/c3ccc(Br)cc3)c(=O)c3c(C)noc23)cc1`, the growth with NCI-H322M lung is 62.6%; in the test on HOP-92 NSCLC, -15% (active); with RXF 393 renal it was -33.7% (active); in the test on CCRF-CEM leukemia, 40.5%; in the test with SR leukemia it was 38.5%; in the test on OVCAR-4 ovarian, -44% (active). In addition, the growth is -1.9% (active) in the test with T-47D breast; 50% in the test on BT-549 breast; 54.1% in the test on MDA-MB-435 melanoma; 48.8% with SW-620 colon; 40.4% with MCF7 breast; 0.469% (active) in the test with HCT-116 colon. The growth in the test on HCC-2998 colon is 73.8%.

Take `COc1cc(C2CC(c3ccccc3)=Nc3c(N)nc(N)nc3N2)ccc1Oc1nc(NCCO)nc(N2CCOCC2)n1` (configuration not stated): the growth in the test with NCI-H322M lung was 90.6%; in the test with HOP-92 NSCLC, 86.3%; with RXF 393 renal, 95.7%; with ACHN renal, 103%; in the test with CCRF-CEM leukemia it was 92.4%; in the test with OVCAR-4 ovarian, 105%. Besides, the growth was 90% in the test with T-47D breast; 92.6% in the test on BT-549 breast; 102% in the test on MDA-MB-435 melanoma; 107% with SW-620 colon; 83% with MCF7 breast; 105% with HCT-116 colon. The figures for the growth with HCC-2998 colon and with KM12 colon were 115% and 102%, respectively.

`C#C[C@]1(O)CC[C@H]2[C@@H]3CC=C4c5sc(Nc6ccc(N(C)C)cc6)nc5CC[C@]4(C)[C@H]3CC[C@@]21C`: the growth in the test on NCI-H322M lung was 42.5%; in the test with HOP-92 NSCLC, 9.62% (active); in the test on NCI-H522 lung, -57.1% (active); in the test on RXF 393 renal, -51.3% (active); with ACHN renal, -4.47% (active); in the test with CCRF-CEM leukemia, -1.45% (active). Moreover, the growth in the test with OVCAR-4 ovarian was 36.1%; in the test on BT-549 breast, -58.8% (active); in the test on MDA-MB-435 melanoma, 5.17% (active); with SW-620 colon, 4.36% (active); in the test on MCF7 breast, -36.2% (active); in the test on HCT-116 colon it was -77.9% (active). For the same compound, the growth in the test with HCC-2998 colon is 33.4%.

With `Cc1cc(N=C2NC(=O)S/C2=C\c2ccc(F)cc2)n[nH]1`, the growth in the test with NCI-H322M lung is 32.3%; in the test on RXF 393 renal, -37.4% (active); in the test with SK-MEL-28 melanoma, -7.09% (active); in the test on CCRF-CEM leukemia, 9.4% (active); with OVCAR-4 ovarian, 22.7%; in the test on T-47D breast, 18.1%. The growth in the test on BT-549 breast was 3.56% (active); with MDA-MB-435 melanoma, -11.3% (active); in the test on SW-620 colon it was 20.7%; with MCF7 breast, 7.74% (active); with HCT-116 colon, -51.5% (active); with HCC-2998 colon it was 22.4%.

Consider `C#CCOc1cc(N(CC)CC)ccc1C(C(=O)NC(C)(C)C)N(C(=O)C1CCc2cc(F)ccc2O1)c1ccc(F)cc1F` (configuration not stated), for which the growth in the test on HOP-92 NSCLC is 30.5%; with NCI-H522 lung, 30.7%; in the test with RXF 393 renal, 64.6%; in the test on SK-MEL-5 melanoma, 11.2%; with CCRF-CEM leukemia, 39.7%; in the test with OVCAR-4 ovarian, 43.7%. Further, the growth was 31.1% in the test with BT-549 breast; 40.6% in the test with MDA-MB-435 melanoma; 53.7% in the test on SW-620 colon; 17.5% in the test on MCF7 breast; 78.1% with HCC-2998 colon.

`Cn1cc(-c2cc3nc(-c4c[nH]c5ccccc45)cc(N)n3n2)c2cc(Cl)ccc21`: the growth in the test on NCI-H322M lung is -98.8% (active); in the test with HOP-92 NSCLC, -81% (active); with RXF 393 renal, -82.7% (active); with ACHN renal it was -100% (active); with CCRF-CEM leukemia it was -12.6% (active); in the test with OVCAR-4 ovarian, -73.8% (active). Moreover, the growth is -90.4% (active) with BT-549 breast; -93.1% (active) in the test on MDA-MB-435 melanoma; -61% (active) in the test with SW-620 colon; -85.9% (active) with MCF7 breast; -84.6% (active) in the test with HCT-116 colon; -84.1% (active) with HCC-2998 colon.

Turning to `COc1ccc(C2OC[C@@]3(C)C4CC[C@]5(C)C(CC=C6C7CC(C)(C)CC[C@]7(C(=O)O)CC[C@]65C)[C@@]4(C)C[C@@H](O)[C@@H]3O2)cc1` (some centres not stated), the growth in the test on NCI-H322M lung is 83.5%; with HOP-92 NSCLC, 64.8%; in the test on RXF 393 renal it was 89%; in the test on SK-MEL-5 melanoma, 80.5%; in the test on CCRF-CEM leukemia, 50.3%; in the test on OVCAR-4 ovarian, 86.9%. Moreover, the growth in the test with T-47D breast was 88.5%; in the test with BT-549 breast it was 82.4%; in the test with MDA-MB-435 melanoma, 97%; in the test with SW-620 colon it was 69.9%; with MCF7 breast, 50.9%; in the test with HCT-116 colon it was 43.3%. In addition, the growth with HCC-2998 colon was 101%; in the test on KM12 colon, 54.4%.

Regarding `COc1cc(Nc2nc(O)c(/C=C3\C=Nc4ccccc43)s2)cc(OC)c1OC`, the growth in the test with NCI-H322M lung was -47.7% (active); in the test with HOP-92 NSCLC, -72.3% (active); in the test with NCI-H522 lung, -13.6% (active); in the test with RXF 393 renal, -69.2% (active); with SK-MEL-28 melanoma, -34.5% (active); in the test on ACHN renal, -2.09% (active). The growth in the test with CCRF-CEM leukemia was 14.9%; in the test with OVCAR-4 ovarian, -63.9% (active); in the test with T-47D breast, 2.48% (active); in the test on BT-549 breast it was -41.4% (active); in the test on MDA-MB-435 melanoma, -77.1% (active); in the test on SW-620 colon, -52.1% (active). Moreover, the growth was -23.7% (active) with MCF7 breast, -48.2% (active) in the test with HCC-2998 colon and -72.4% (active) with KM12 colon.

As to `COC(=O)CNC(=O)COc1c(OC)c(OC)cc2oc(-c3cccc(C(=O)Nc4ccc(Cl)cc4)c3)cc(=O)c12`, the growth in the test on HOP-92 NSCLC was 39.1%; in the test with NCI-H522 lung, 64.9%; with RXF 393 renal, 45.9%; in the test on ACHN renal, 47.2%; in the test with CCRF-CEM leukemia it was 94.7%; in the test on OVCAR-4 ovarian it was 6.23% (active). For the same compound, the growth was 1.95% (active) with BT-549 breast; 28.5% with MDA-MB-435 melanoma; 51.4% in the test on SW-620 colon; 22.5% in the test with MCF7 breast; 43.8% with HCT-116 colon; 74.2% in the test with HCC-2998 colon. Besides, the growth with KM12 colon is 41.5%.

As for `COc1ccc(C2c3sc4ccc(C)cc4c3Oc3nc(N)nc(N)c32)cc1` (configuration not stated), the growth in the test with NCI-H322M lung is 89.3%; with RXF 393 renal, 64.8%; in the test on SK-MEL-5 melanoma, 92.9%; in the test with SK-MEL-28 melanoma, 93.2%; in the test on ACHN renal it was 94.4%; with CCRF-CEM leukemia it was 82.8%. Further, the growth is 51.2% with SR leukemia; 85.8% in the test on OVCAR-4 ovarian; 84.5% with BT-549 breast; 9.83% (active) in the test with MDA-MB-435 melanoma; 84.8% with SW-620 colon; 53.8% with MCF7 breast. Besides, the growth in the test with HCC-2998 colon is 94%.

With `O=C(CN1CCN(c2ncnc3c2cnn3-c2ccccc2)CC1)Nc1ccc(Cl)cc1`, the growth in the test on HOP-92 NSCLC is 69.8%; in the test with NCI-H522 lung, -83.1% (active); in the test with RXF 393 renal it was 74.4%; in the test with SK-MEL-28 melanoma, 72.8%; with CCRF-CEM leukemia, 51.9%; in the test with OVCAR-4 ovarian, 44.5%. Also, the growth in the test on BT-549 breast is 39.1%; in the test with MDA-MB-435 melanoma it was 47%; in the test on SW-620 colon it was 78.4%; in the test with MCF7 breast, 27.6%; in the test with HCT-116 colon, 51.8%; with HCC-2998 colon, 55.8%.
